# Measurements as given in PMC7862700, “An all-to-all approach to the identification of sequence-specific readers for epigenetic DNA modifications on cytosine”.
# Legend:
# Assay in all cases: DAPPL (digital affinity profiling via proximity ligation, sequencing); 10 mM Tris-HCl pH 7.5, 50 mM NaCl, 1 mM DTT, 4% glycerol, room temperature, 30 min; GST-TFs on glutathione beads, 16-mer random dsDNA library, 0.1% formaldehyde crosslink after washing; high values mean tight binding
# FEV = target: T1, FEV (Homo sapiens, UniProt Q99581 1-238); conditions: protein: recombinant; tags: N-terminal GST; dsDNA, one strand shown
# T1 sequence: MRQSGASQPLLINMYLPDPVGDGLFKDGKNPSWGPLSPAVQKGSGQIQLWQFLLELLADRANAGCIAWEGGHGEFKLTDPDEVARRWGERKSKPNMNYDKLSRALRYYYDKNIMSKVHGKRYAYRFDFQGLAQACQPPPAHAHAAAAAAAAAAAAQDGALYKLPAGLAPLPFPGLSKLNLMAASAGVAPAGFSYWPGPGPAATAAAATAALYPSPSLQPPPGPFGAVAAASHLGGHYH
# Outline: (§1)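 Binding signal is given per hexamer as its read frequency for a factor divided by its frequency in the tag-only sample. GST-fused human transcription factors were expressed in yeast, captured on glutathione beads, barcoded with DNA and pooled with that sample, then incubated with 200 nmole of a 16-mer random double-stranded DNA library in Tris/NaCl/DTT/glycerol buffer for 30 min at room temperature. The pools were then washed, crosslinked, proximity-ligated, amplified by PCR and sequenced on an Illumina NextSeq500.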
# ETV5 = ETV5 (Homo sapiens, UniProt P41161 1-510); conditions: protein: recombinant; tags: N-terminal GST; dsDNA, one strand shown
# Outline: as §1
# HSF1 = HSF1 (Homo sapiens, UniProt Q00613 1-529); conditions: protein: recombinant; tags: N-terminal GST; chain copies: 3; dsDNA, one strand shown
# Outline: as §1
# SPIC = target: T2, SPIC (Homo sapiens, UniProt Q8N5J4 1-248); conditions: protein: recombinant; tags: N-terminal GST; dsDNA, one strand shown
# T2 sequence: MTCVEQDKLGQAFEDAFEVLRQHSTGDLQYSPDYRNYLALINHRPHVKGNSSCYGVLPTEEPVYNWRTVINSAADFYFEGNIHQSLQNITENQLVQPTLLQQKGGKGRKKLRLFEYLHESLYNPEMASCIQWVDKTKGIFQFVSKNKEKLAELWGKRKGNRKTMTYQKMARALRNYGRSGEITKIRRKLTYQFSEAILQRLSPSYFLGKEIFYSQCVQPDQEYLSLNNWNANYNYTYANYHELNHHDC
# Outline: as §1
# ELF4 = ELF4 (Homo sapiens, UniProt Q99607 1-663); conditions: protein: recombinant; tags: N-terminal GST; dsDNA, one strand shown
# Outline: as §1
# ELK4 = target: T3, ELK4 (Homo sapiens, UniProt P28324-2 1-405); conditions: protein: recombinant; tags: N-terminal GST; dsDNA, one strand shown
# T3 sequence: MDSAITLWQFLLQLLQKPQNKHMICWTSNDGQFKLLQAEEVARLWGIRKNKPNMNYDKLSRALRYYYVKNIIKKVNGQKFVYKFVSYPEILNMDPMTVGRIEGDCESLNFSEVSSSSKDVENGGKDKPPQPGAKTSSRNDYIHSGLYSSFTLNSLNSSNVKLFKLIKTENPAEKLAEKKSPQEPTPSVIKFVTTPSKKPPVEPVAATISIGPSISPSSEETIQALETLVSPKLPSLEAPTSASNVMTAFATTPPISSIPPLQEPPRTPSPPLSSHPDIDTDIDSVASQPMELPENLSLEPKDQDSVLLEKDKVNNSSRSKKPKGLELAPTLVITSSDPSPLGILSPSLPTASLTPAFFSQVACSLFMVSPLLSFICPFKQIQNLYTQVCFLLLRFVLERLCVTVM
# Outline: as §1
# ETV2 = target: T4, ETV2 (Homo sapiens, UniProt O00321 1-342); conditions: protein: recombinant; tags: N-terminal GST; dsDNA, one strand shown
# T4 sequence: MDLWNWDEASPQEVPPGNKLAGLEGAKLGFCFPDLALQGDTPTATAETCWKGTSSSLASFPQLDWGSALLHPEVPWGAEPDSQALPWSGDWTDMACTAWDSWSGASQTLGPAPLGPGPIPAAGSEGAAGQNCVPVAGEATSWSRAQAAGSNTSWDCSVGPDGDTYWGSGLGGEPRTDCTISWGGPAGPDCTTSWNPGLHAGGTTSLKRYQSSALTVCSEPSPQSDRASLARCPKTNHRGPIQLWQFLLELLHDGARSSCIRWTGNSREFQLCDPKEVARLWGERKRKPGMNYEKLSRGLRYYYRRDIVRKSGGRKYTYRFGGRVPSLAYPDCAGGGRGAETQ
# Outline: as §1
# ELF3 = target: T5, ELF3 (Homo sapiens, UniProt P78545 1-371); conditions: protein: recombinant; tags: N-terminal GST; dsDNA, one strand shown
# T5 sequence: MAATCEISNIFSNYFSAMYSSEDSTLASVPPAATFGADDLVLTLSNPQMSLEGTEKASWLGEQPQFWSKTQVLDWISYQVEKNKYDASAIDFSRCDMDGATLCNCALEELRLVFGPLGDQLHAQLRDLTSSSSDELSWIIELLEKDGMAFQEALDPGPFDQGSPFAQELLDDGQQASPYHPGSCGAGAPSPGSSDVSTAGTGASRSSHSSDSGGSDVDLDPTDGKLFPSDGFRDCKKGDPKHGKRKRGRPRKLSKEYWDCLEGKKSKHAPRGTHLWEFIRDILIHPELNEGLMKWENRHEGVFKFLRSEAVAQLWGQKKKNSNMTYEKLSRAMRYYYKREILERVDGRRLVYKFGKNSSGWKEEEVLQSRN
# Outline: as §1
# CRX = CRX (Homo sapiens, UniProt O43186 1-299); conditions: protein: recombinant; tags: N-terminal GST; dsDNA, one strand shown
# Outline: as §1
# ETV1 = ETV1 (Homo sapiens, UniProt P50549 1-477); conditions: protein: recombinant; tags: N-terminal GST; dsDNA, one strand shown
# Outline: as §1
# ERF = target: T6, ERF (Homo sapiens, UniProt P50548 1-548); conditions: protein: recombinant; tags: N-terminal GST; dsDNA, one strand shown
# T6 sequence: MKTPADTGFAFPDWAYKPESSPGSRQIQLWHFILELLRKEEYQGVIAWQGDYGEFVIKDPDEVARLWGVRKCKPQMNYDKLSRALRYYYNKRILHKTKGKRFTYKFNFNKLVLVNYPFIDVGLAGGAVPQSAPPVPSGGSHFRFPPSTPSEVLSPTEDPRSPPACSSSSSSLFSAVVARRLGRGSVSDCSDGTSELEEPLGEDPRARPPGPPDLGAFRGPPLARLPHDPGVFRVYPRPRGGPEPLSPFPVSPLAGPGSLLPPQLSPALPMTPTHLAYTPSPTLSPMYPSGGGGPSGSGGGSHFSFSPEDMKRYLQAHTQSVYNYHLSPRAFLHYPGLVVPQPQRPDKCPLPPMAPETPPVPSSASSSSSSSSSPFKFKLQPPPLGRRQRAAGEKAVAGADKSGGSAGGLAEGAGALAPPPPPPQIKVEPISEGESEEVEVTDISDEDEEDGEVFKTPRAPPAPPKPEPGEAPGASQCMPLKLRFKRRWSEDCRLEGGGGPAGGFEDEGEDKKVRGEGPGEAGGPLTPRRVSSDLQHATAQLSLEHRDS
# Outline: as §1
# ETV3L = target: T7, ETV3L (Homo sapiens, UniProt Q6ZN32 1-361); conditions: protein: recombinant; tags: N-terminal GST; dsDNA, one strand shown
# T7 sequence: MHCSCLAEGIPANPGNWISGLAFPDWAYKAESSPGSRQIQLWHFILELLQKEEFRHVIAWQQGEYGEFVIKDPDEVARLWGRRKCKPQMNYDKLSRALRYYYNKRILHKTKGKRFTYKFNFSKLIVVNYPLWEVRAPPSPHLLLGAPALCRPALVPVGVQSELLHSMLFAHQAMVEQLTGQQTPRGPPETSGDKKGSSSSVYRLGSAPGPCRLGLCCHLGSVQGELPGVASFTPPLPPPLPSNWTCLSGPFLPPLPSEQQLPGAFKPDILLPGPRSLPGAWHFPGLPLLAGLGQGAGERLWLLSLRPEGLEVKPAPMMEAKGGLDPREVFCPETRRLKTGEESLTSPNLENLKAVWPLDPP
# Outline: as §1
# ETS2 = target: T8, ETS2 (Homo sapiens, UniProt P15036 1-469); conditions: protein: recombinant; tags: N-terminal GST; dsDNA, one strand shown
# T8 sequence: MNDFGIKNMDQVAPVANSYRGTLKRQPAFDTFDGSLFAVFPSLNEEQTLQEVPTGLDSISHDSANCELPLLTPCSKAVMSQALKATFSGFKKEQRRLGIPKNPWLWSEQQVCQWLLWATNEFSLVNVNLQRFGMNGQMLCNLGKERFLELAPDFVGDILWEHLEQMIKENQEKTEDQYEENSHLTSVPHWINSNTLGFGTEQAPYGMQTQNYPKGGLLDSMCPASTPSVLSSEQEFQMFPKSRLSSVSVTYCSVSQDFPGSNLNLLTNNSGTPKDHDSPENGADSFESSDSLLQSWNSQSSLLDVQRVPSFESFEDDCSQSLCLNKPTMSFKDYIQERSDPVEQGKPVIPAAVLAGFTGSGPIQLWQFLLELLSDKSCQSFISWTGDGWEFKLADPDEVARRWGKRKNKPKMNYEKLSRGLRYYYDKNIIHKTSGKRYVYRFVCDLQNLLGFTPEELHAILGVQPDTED
# Outline: as §1
# SPDEF = target: T9, SPDEF (Homo sapiens, UniProt O95238 1-335); conditions: protein: recombinant; tags: N-terminal GST; dsDNA, one strand shown
# T9 sequence: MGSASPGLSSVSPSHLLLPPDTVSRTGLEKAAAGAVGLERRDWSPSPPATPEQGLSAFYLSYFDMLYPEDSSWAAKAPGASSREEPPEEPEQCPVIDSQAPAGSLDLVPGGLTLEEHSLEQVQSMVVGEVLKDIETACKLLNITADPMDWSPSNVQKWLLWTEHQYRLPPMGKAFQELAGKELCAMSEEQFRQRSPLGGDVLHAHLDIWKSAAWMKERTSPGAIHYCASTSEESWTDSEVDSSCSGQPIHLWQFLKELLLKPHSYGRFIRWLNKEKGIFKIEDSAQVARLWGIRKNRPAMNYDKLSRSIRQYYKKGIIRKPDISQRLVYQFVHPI
# Outline: as §1
# ETV7 = target: T10, ETV7 (Homo sapiens, UniProt Q9Y603 1-341); conditions: protein: recombinant; tags: N-terminal GST; dsDNA, one strand shown
# T10 sequence: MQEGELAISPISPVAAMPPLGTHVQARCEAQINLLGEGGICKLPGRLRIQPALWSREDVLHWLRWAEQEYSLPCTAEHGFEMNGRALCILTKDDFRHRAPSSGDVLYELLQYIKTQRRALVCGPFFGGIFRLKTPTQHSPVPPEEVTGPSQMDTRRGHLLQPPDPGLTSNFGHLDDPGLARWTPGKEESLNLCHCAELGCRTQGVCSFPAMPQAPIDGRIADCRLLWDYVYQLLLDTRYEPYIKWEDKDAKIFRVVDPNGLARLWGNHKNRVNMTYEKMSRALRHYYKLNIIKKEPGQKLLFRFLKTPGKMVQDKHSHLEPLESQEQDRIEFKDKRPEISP
# Outline: as §1
# ELF5 = target: T11, ELF5 (Homo sapiens, UniProt Q9UKW6-2 1-255); conditions: protein: recombinant; tags: N-terminal GST; dsDNA, one strand shown
# T11 sequence: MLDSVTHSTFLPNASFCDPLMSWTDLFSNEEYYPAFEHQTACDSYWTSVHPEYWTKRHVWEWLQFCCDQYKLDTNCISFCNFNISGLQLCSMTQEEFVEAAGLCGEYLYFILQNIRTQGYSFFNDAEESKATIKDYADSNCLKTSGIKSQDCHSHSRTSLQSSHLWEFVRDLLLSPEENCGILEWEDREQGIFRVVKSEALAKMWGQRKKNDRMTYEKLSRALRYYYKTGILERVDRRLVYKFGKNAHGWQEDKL
# Outline: as §1
# ETV3 = target: T12, ETV3 (Homo sapiens, UniProt P41162-2 1-143); conditions: protein: recombinant; tags: N-terminal GST; dsDNA, one strand shown
# T12 sequence: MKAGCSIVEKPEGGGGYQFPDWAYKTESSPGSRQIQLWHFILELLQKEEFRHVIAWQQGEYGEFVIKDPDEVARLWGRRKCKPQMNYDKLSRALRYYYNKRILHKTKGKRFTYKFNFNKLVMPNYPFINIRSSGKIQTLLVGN
# Outline: as §1
# ETV6 = ETV6 (Homo sapiens, UniProt P41212 1-452); conditions: protein: recombinant; tags: N-terminal GST; dsDNA, one strand shown
# Outline: as §1
# ETV5, sequence (P41161 whole entry): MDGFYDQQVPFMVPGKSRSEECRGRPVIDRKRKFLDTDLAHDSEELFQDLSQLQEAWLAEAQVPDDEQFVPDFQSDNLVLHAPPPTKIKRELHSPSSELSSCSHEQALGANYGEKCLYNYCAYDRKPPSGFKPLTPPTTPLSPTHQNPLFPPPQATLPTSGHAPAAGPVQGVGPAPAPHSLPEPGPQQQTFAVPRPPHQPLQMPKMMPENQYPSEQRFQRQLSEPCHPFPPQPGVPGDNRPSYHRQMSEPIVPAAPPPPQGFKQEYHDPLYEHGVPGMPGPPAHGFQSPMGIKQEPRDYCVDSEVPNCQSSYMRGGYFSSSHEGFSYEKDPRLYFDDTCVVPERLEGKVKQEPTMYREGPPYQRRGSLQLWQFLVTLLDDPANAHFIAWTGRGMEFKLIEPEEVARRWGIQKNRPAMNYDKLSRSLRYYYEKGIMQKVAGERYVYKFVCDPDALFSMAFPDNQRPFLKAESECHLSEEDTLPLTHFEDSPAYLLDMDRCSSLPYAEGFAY
# ELF4, sequence (Q99607 whole entry): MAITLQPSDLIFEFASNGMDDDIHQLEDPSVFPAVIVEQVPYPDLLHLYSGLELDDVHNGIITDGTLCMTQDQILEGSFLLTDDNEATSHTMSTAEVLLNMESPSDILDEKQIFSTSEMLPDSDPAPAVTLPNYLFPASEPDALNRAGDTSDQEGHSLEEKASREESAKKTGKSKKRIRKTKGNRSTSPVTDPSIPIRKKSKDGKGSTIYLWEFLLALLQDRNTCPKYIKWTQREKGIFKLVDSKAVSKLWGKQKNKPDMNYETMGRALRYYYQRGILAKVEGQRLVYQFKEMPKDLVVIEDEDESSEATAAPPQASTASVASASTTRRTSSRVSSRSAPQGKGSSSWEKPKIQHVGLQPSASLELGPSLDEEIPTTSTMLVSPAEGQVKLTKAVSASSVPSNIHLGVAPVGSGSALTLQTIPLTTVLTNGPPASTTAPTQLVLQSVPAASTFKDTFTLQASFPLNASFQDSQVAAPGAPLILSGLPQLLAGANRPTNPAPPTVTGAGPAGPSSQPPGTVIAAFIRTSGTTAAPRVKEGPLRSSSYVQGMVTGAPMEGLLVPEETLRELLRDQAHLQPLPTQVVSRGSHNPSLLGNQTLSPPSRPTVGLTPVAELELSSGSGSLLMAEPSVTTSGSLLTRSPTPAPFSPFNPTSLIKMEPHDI
# ETV6, sequence (P41212 whole entry): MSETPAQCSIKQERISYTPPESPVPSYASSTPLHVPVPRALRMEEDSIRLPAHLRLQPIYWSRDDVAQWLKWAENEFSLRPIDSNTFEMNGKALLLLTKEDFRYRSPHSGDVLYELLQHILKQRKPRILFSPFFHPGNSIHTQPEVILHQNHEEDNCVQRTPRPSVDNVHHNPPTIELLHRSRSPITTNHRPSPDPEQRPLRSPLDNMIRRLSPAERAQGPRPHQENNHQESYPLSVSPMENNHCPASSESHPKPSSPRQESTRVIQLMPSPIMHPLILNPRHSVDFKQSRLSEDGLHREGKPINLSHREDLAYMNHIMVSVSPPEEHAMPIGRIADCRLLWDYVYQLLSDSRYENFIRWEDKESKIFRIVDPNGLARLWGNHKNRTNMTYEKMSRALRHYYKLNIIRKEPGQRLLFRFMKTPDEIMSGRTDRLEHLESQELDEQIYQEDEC
# CRX, sequence (O43186 whole entry): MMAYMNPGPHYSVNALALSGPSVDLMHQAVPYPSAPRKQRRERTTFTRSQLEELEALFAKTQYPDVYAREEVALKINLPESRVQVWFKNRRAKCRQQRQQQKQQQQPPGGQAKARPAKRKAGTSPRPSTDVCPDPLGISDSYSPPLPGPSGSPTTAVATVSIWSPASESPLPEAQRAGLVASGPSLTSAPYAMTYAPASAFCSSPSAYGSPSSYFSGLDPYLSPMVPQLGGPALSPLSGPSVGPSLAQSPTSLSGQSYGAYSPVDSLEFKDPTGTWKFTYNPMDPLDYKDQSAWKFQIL
# ETV1, sequence (P50549 whole entry): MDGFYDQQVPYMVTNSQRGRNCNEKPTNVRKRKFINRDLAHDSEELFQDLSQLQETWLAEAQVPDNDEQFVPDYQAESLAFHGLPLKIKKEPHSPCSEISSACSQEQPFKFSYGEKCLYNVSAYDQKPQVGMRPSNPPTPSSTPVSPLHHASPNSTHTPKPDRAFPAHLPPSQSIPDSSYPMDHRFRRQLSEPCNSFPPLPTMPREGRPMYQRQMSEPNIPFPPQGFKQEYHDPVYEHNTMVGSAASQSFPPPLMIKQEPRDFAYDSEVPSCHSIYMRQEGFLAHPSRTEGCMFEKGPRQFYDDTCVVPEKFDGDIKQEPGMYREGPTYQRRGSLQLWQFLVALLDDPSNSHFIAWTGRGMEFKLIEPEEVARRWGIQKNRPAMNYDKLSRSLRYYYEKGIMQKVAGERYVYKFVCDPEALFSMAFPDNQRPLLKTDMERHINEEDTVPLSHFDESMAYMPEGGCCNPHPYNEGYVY
# HSF1, sequence (Q00613 whole entry): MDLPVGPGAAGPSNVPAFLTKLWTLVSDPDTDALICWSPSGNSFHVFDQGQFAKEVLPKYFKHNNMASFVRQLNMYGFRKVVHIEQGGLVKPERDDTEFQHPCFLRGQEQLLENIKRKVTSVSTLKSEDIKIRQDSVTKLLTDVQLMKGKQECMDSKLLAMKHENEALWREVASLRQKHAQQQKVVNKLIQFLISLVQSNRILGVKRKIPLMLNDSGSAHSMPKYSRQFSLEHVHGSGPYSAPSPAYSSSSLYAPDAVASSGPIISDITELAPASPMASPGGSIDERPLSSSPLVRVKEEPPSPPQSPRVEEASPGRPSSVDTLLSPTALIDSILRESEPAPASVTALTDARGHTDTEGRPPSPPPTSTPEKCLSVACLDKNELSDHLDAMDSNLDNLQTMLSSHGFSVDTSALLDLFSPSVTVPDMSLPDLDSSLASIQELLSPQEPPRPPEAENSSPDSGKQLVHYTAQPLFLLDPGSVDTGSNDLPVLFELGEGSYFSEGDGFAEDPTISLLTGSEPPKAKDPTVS
sequence,measurement,setting,value
ACGCTT,binding signal,FEV,"1.4 fold enrichment (6-mer frequency, TF over GST control)"
same,binding signal,ETV5,"1.41 fold enrichment (6-mer frequency, TF over GST control)"
same,binding signal,HSF1,"1.22 fold enrichment (6-mer frequency, TF over GST control)"
same,binding signal,SPIC,"1.32 fold enrichment (6-mer frequency, TF over GST control)"
same,binding signal,ELF4,"1.43 fold enrichment (6-mer frequency, TF over GST control)"
same,binding signal,ELK4,"1.23 fold enrichment (6-mer frequency, TF over GST control)"
same,binding signal,ETV2,"1.28 fold enrichment (6-mer frequency, TF over GST control)"
same,binding signal,ELF3,"1.55 fold enrichment (6-mer frequency, TF over GST control)"
same,binding signal,CRX,"1.36 fold enrichment (6-mer frequency, TF over GST control)"
same,binding signal,ETV1,"1.39 fold enrichment (6-mer frequency, TF over GST control)"
same,binding signal,ERF,"1.5 fold enrichment (6-mer frequency, TF over GST control)"
same,binding signal,ETV3L,"1.35 fold enrichment (6-mer frequency, TF over GST control)"
same,binding signal,ETS2,"1.42 fold enrichment (6-mer frequency, TF over GST control)"
same,binding signal,SPDEF,"1.39 fold enrichment (6-mer frequency, TF over GST control)"
same,binding signal,ETV7,"1.52 fold enrichment (6-mer frequency, TF over GST control)"
same,binding signal,ELF5,"1.22 fold enrichment (6-mer frequency, TF over GST control)"
same,binding signal,ETV3,"1.4 fold enrichment (6-mer frequency, TF over GST control)"
same,binding signal,ETV6,"1.45 fold enrichment (6-mer frequency, TF over GST control)"
